# In patent US20060069055, “Delivery of polynucleotides” (published 2006):
# Molecular target: NF-kB p65/p50 heterodimer (Homo sapiens, UniProt Q04206;P19838 Q04206:1-551,P19838:1-433)
# Assay: EMSA; Table 3 gives 58 for PO
# Conditions: protein: extract; tags: nuclear extract of LPS-stimulated THP-1 cells; dsDNA, one strand shown
# Description: The EMSA assay was employed to characterize oligonucleotide decoys for the NF-κB transcription factor. […] Using the above modified oligonucleotides to compete for binding for the above-mentioned NF-κB family members, it was possible to compare the binding affinity of these oligonucleotides against the high affinity radiolabeled probe and each other. This assay has also enabled the design of a decoy which selectively binds particular members of the NF-κB family. By using increasing concentrations of various oligonucleotides, it was observed that, by deleting or changing targeted residues in the binding site, it was possible to specifically decrease the binding of the decoy molecule to p50/p50 homodimers, while retaining the affinity for p65/p50 and cRel/p50 heterodimers.
# The NF-κB gel shift assays (EMSA) were performed as follows. A double-stranded oligonucleotide containing a consensus NF-κB binding site (5′ […].GGC 3′) (SEQ ID NO: 26) was end-labeled with γ³²P-ATP using T4 Polynucleotide Kinase (Promega). […] The dried gels were imaged and quantitated using a Typhoon 8600 Phosphorlmager (Amersham) and ImageQuant software. […]
# Sequence of NF-kB p65/p50 heterodimer (Q04206 whole entry, chain 1 of 2): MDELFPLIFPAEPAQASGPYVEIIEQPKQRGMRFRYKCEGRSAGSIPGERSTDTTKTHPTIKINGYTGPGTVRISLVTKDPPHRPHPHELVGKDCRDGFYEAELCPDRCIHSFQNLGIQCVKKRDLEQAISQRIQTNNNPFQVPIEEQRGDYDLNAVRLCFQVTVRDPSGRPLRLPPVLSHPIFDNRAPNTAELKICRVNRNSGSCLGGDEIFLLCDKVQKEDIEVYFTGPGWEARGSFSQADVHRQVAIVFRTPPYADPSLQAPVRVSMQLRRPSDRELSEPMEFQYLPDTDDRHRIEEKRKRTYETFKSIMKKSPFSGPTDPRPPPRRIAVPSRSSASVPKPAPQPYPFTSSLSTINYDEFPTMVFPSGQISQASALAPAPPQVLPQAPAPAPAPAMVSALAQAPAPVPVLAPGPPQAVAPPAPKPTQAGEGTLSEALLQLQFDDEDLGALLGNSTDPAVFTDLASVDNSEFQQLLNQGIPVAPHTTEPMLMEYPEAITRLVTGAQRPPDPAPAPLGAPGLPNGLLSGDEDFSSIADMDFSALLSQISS
# Sequence of NF-kB p65/p50 heterodimer (P19838 1-433, chain 2 of 2): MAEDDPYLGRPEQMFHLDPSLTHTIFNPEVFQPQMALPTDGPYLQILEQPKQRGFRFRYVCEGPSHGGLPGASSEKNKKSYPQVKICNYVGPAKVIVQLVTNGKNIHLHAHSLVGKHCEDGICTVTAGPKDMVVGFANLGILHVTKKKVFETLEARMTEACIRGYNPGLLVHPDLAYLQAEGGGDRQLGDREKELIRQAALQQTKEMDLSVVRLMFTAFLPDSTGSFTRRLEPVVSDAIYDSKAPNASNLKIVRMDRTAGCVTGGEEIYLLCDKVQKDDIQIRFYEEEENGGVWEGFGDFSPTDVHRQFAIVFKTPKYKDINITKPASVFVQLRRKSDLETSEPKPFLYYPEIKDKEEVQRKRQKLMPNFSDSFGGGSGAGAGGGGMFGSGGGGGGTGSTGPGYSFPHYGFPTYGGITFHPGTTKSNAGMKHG
row,Sequence,IC50 [fold molar excess]
1,AGTTGAGGACTTTCCAGGC,62.4
